Screening data (PubChem)
TTR transcr act: TTR transcription activators in neuroblastoma reporter cells, primary screen, cell-based, luminescence, SH-SY5Y, TTR promoter Gaussia luciferase | 100% = recombinant luciferase protein wells | activation, % at 16.7 µM | hit rate 1.3% among 92,000 | AID 1117267, 2014;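 active means activation above the mean of all tested compounds plus 3 SD, cut at about 9.5% in these data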;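 further: cells exposed to compounds for one day before reading; 0% = median of all test compound wells on the plate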
HuH7 TTR inh: TTR promoter reporter inhibitors in hepatoma cells, counter-screen for TTR transcription activator project, cell-based, luminescence, HuH7 hepatoma | hit rate 4% among 1,100 | shares compounds with TTR transcr act | AID 1117279, 2014 | inhibition, % at 16.7 µM | HuH7 TTR promoter-Gaussia luciferase reporter;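 active means average inhibition above the solvent-only control wells' mean plus 3 SD, cut at about 15% in these data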;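 further: 0% = cells with DMSO only and 100% = cells with inhibitor control FD; inhibitors lower well luminescence so higher value means more inhibition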
TTR up confirm: TTR transcription activators, retest, confirmation, cell-based, luminescence, SH-SY5Y, triplicate; shares compounds with TTR transcr act; SHSY5Y TTR promoter Gaussia luciferase; 100% = purified Lucia enzyme wells, no cells; activation, % at 16.7 µM; 1,100 tested, under 10 active; AID 1117280, 2014;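 active means mean activation above a set limit taken from the earlier primary screen, cut at about 11% in these data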;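 further: 0% = DMSO-treated cells and 100% = recombinant Lucia luciferase without cells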
Active calls of the source: *. The full list was thinned out, with hits kept by preference.

Cc1cccc(NC(=O)c2nc[nH]c2C(=O)N[C@@H](C)c2ccccc2)c1 was read as TTR transcr act 9.
For Cc1nc(-c2ccc(Cl)cc2)sc1C(=O)NNC(=O)C(C)C the results were TTR transcr act 3.
CC(C)Cn1c(SC(C)C(=O)Nc2ccc(N3CCOCC3)cc2)nc2ccccc21 (stereo not given) was read as TTR transcr act -2.
For O=C(c1ccco1)N1CCN(C2CC(=O)N(c3ccc(F)c(Cl)c3)C2=O)CC1 (stereo not given) the results were TTR transcr act 10*, HuH7 TTR inh -1 and TTR up confirm 0.
For COc1ccc(CNC(=O)O[C@H]2CC[C@@]34CCCN3C(=O)CCC[C@H]4[C@H]2C)cc1OC the results were TTR transcr act 1.
Screening CCNC(=O)C1(C)CCCN(C(=O)c2sccc2C)C1 (stereo not given) returned TTR transcr act 1.
`C=C(C)[C@@H](O)COc1c2ccoc2cc2oc(=O)ccc12` gave TTR transcr act 10*, HuH7 TTR inh -6 and TTR up confirm 0.
`CNC[C@@H]1OCc2ccccc2-c2c(n(C)c3ccccc23)C(=O)N([C@@H](C)CO)C[C@@H]1C` gave TTR transcr act -1.
O=C(NCc1ccccc1)OC1CC2CC1[C@H]1CCCCN1C2 (stereo not given in full) was read as TTR transcr act 0.
Screening COc1ccc(-c2ccc(CN3C(C(C)C)C(=O)N(Cc4cn(CCC5OCCO5)nn4)CCS3(=O)=O)cc2)cc1 (stereo not given) returned TTR transcr act -1.
For CCOc1ccc(NC(=O)CN(C)C(=O)c2ccc3nc(CC)c(CC)nc3c2)cc1OCC the results were TTR transcr act -1.
Screening COc1cccc2cc(C(C)N(CCCN3CCOCC3)C(=S)Nc3ccccc3C)oc12 (stereo not given) returned TTR transcr act 14*, HuH7 TTR inh -6 and TTR up confirm -1.
For Cc1cccc(C(=O)Nc2nc3ncccn3c2-c2ccc(C(F)(F)F)cc2)c1 the results were TTR transcr act 0.
`Cc1ccc(NC(=O)Cc2n[nH]c(=S)n2C)cc1` gave TTR transcr act 11*, HuH7 TTR inh -5 and TTR up confirm 1.
Screening COc1ccc(NC(=O)CCN2C(=O)NC3(CCCC3)C2=O)cc1Cl returned TTR transcr act 2.
COc1ccc(-c2cc3ccccc3n2CC(O)Cn2nc(C)cc2C)cc1 (stereo not given) was read as TTR transcr act 0.
Screening Cc1nc2c(C)cccc2c2c1COC2 returned TTR transcr act -1.
For COc1cc(NC(=S)NC(=O)c2ccccc2F)ccc1NC(=O)c1ccco1 the results were TTR transcr act -2.
For O=C(NCc1ccco1)c1cc(-c2ccccc2)nn1CC1CC(c2cccnc2)=NO1 (stereo not given) the results were TTR transcr act 10*, HuH7 TTR inh -10 and TTR up confirm 0.
CCC[C@H]1[C@@H](OC(=O)NCc2ccc(OC)cc2)CC[C@@]23CCCN2C(=O)CCC[C@@H]13 was read as TTR transcr act 4.
Screening COC(=O)c1cc(COC(=O)c2nc3nc(C)cc(C)n3n2)oc1C returned TTR transcr act 10*, HuH7 TTR inh -11 and TTR up confirm -1.
Screening C[C@H]1CCCN1c1ccc2c(c1)OCCCN(C1CC1)S2(=O)=O returned TTR transcr act 0.
`CC(C)=CC([C@]12C[C@H](CO)N[C@@H]1Nc1ccccc12)S(=O)(=O)c1ccccc1` (stereo not given in full) gave TTR transcr act 0.
`COc1ccc(NC(=O)c2c(C)nn(-c3ccccc3)c2Cl)cc1` gave TTR transcr act 1.
`O=C(CN1CCOCC1)NCCNS(=O)(=O)c1ccccc1` gave TTR transcr act 0.
For Cc1c(C2(O)CCCCC2)[nH]c2ncccc12 the results were TTR transcr act 11*, HuH7 TTR inh -16 and TTR up confirm 0.
Screening COC(=O)[C@]12C[C@H](CC(=O)N3CCOCC3)C(=O)N(Cc3ccco3)C1=C[C@H](C1CCCC1)O[C@@H]2C returned TTR transcr act 2.
Screening CCOC(=O)[C@@]12CCC3=C1N(CCC3)C(=O)[C@H](CC(=O)N1CCC(c3ccccc3)CC1)C2 returned TTR transcr act 2.
COc1ccc(Cn2ccc3ccc(-c4ccc5ccn(Cc6ccccc6F)c5c4)cc32)cc1 was read as TTR transcr act 3.
Screening Cc1ccnc(NS(=O)(=O)c2ccc(NC(=O)C3CC3)cc2)n1 returned TTR transcr act 5.
CC(C)(C)c1ccc(-c2noc(CCC(=O)NC3CC3)n2)cc1 was read as TTR transcr act 6.
`CCN1C(=O)[C@H]2[C@@H](c3ccc(OC)cc3)N[C@]3(CCCN(Cc4ccco4)C3=O)[C@H]2C1=O` gave TTR transcr act 4.
C=CCN1C(=O)[C@H](CC(=O)NCc2ccccc2)[C@@]2(C(=O)OCC)CCCC=C12 was read as TTR transcr act 2.
Screening COC(=O)[C@]12C[C@H](CC(=O)NCCc3ccccc3OC)C(=O)N(CCc3ccc(OC)c(OC)c3)C1=C[C@H](COCc1ccccc1)O[C@@H]2C returned TTR transcr act -2.
For O=C(CCCCCN1C(=O)[C@@H]2Cc3ccccc3CN2C1=O)Nc1ccccc1F the results were TTR transcr act 11*, HuH7 TTR inh -13 and TTR up confirm -1.
`CC(C)(C)OC(=O)CNC(=O)c1nc[nH]c1C(=O)N1CCN(c2ccccc2)CC1` gave TTR transcr act 3.
For O=S1(=O)c2ccc(N3CCC[C@H]3CO)cc2O[C@@H]2CCN1C2 the results were TTR transcr act 0.
N#Cc1cccc(NC(=O)OC2CC3CC2[C@H]2CCCCN2[C@H]3Cc2ccccc2)c1 (stereo not given in full) was read as TTR transcr act 0.
Screening COc1ccc(OC)c(NC(=O)C2CC2c2ccccc2)c1 (stereo not given) returned TTR transcr act -2.
`CC1CCc2sc3nc(NCc4ccco4)n4ncnc4c3c2C1` (stereo not given) gave TTR transcr act 2.
`Cc1cccc(C(=O)N[C@H]2CC[C@@]34CCCN3C(=O)CCC[C@H]4[C@H]2C)c1` gave TTR transcr act 0.
Screening CCC[C@H]1[C@@H](NC(=O)NCC)CC[C@@]23CCCN2C(=O)CCC[C@@H]13 returned TTR transcr act 1.
For O=C(NNc1nc(N2CCOCC2)nc(N2CCOCC2)n1)c1ccccc1 the results were TTR transcr act 23*, HuH7 TTR inh -13 and TTR up confirm 0.
O=C(N1CCC(C(O)(c2ccccc2)c2ccccc2)CC1)n1ncc(C(O)(c2ccccc2)c2ccccc2)n1 was read as TTR transcr act -3.
CC1(C)CC(=O)C=C(c2ccc(Oc3ccccc3)cc2)C1 was read as TTR transcr act -3.
For Cn1c(NC(=O)C2CC2)cc(=O)n(C)c1=O the results were TTR transcr act 9.9*, HuH7 TTR inh -7 and TTR up confirm 0.
For CCOC(=O)[C@]12CCCC3=C1N(CCC3)C(=O)[C@@H](CC(=O)N1CCOCC1)C2 the results were TTR transcr act 0.
Screening Cc1ccc(C#N)c(SCCN2CCCCC2)n1 returned TTR transcr act -1.
For COc1ccc(C2OCCNC3C2C(=O)N(Cc2ccc(OC)cc2OC)C3Cc2ccccc2)cc1 (stereo not given) the results were TTR transcr act 0.
COC(=O)[C@]12C[C@H](CC(=O)NCc3ccc(C)o3)C(=O)N(CCc3ccc(OC)c(OC)c3)C1=C[C@H](COCc1ccccc1)O[C@@H]2C was read as TTR transcr act 1.
